# Only a selection was taken, and hits are over-represented in it overall.
# Pf Dd2 inh = inhibitors of Plasmodium falciparum Dd2 growth. hit rate 4.3% among 120,000. P. falciparum Dd2 growth, SYBR Green, 72 h. Potency, µM (titrated, usually from 28.9 µM), for inactives: at the highest dose activity, negative = inhibition, actives largely listed as inhibitors; active = well fitted inhibition curve with a large enough effect;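 note: plate controls were DMSO vehicle for no effect and reference drug for full effect; nearly all actives have a fitted effect of over 65% in size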
#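 Readout: SYBR Green fluorescence, 485 nm excitation, 535 nm emission, after ~16 h lysis at 37C. Before that, Dd2-infected red cells (2.5% hematocrit) grew 72 h with compound, 29 uM top final concentration.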
# Starred values were filed as active, the others as inactive; i = inactive; ! = not active in a repeat; [ ] = dose if it differs, or a comment. Potency is the fitted concentration of half-maximal effect.
SMILES,Pf Dd2 inh
CC(C)N1C[C@@H]2C[C@H]1C(=O)N(Cc1ccc(OC(F)(F)F)cc1)c1ccccc1O2,11µM*
Cc1nc2nc[nH]n2c(=O)c1CCC(=O)Nc1ccc(F)cc1,17%
O=C(Cn1ncc2c([nH]c3ccccc32)c1=O)NCC1CCN(Cc2ccc(F)cc2)CC1,i
Cc1nn2c(c1-c1ccccc1C(C)C)N(Cc1ccc3c(c1)CCO3)CCC2,7.1µM*
Cc1ccc(NC(=O)C(=O)NCC(c2ccc3c(c2)OCO3)N2CCN(c3ccccc3)CC2)cc1 (stereo not given),-2%
O=C(Nc1ccc2c(c1)N(C1CCCC1)C(=O)c1ccccc1S2)c1ccccc1,3%
O=C(c1ccc(F)cc1)N1C[C@@H]2C[C@H](C1)c1c(-c3ccccc3F)ccc(=O)n1C2,-19%[44.1 µM]
COc1ccc(C(=O)N2CCC3(CC2)N=C(c2cccc(Br)c2)NO3)cc1,i
c1ccc(Cn2ccnc2C2CCN(c3ncnc4ccsc34)CC2)nc1,-2%
Cc1ccc(C(=O)N2CCOC(c3ccc(Cl)c(Cl)c3)C2)c(=O)n1C (stereo not given),-10%
CCC1Oc2ccc(NC(=O)c3cccc(F)c3)cc2CN(Cc2ccccc2F)C1=O (stereo not given),-6%
COc1cc(CNCCc2ccc(F)cc2)ccc1OCC(O)CN1CCSCC1 (stereo not given),-18%
Cc1ccc(NC(=O)CSc2nc(C)c(Cc3ccccc3)c(=O)[nH]2)cc1C,-25%
Clc1ccc(-c2cnc3n2C[C@H](CNC2CCOCC2)OC3)cc1,-18%[44.1 µM]
Cc1ccc(Nc2cc(C(=O)NC3CCCC3)c3ccccc3n2)c(C)c1,-10%
NCCO[C@H]1C[C@@H](O)C12CCN(S(=O)(=O)c1cccnc1)CC2,-12%
COc1ccc(-c2noc(-c3nc(-c4ccccc4F)no3)n2)cc1OC,22%
CCC(CC)c1nn2c(=O)cc(COc3ccc(NC(=O)c4cccc(C)c4)cc3)nc2s1,8%
COCCN1CCCCCC(O)c2cc(C(=O)NCCN3CCOCC3)ccc21 (stereo not given),2%
CCOC(=O)C1CCN(C(=O)CC2CCN(c3ccnc(OC)n3)CC2)CC1,i
O=C1CC(c2ccccc2)N(Cc2ccncc2)CCCN(C(=O)c2ccc3ncccc3c2)CCN1 (stereo not given),6.3µM*
CCOC(=O)c1ccc(NC(=O)Cn2cc(C(=O)c3cccs3)c3ccccc32)cc1,-4%
CC(C)c1nc2c(c(-c3ccc(Cl)cc3)n1)CCN(CC1CC1)CC2,-18%
CCOC(=O)c1sc2ccccc2c1S(=O)(=O)Nc1cccc(C(F)(F)F)c1,i
Cc1ccc(Cn2c(SCC(=O)NCc3ccccc3Cl)nc3ccsc3c2=O)cc1,i
SMILES,Pf Dd2 inh
COc1ccc(S(=O)(=O)N2CCCC(Cc3noc(-c4cnccn4)n3)C2)cc1 (stereo not given),i
O=C(C1CCCO1)N1CCN(c2nc(-c3cccnc3)nc3c2CNC3)CC1 (stereo not given),-11%
COc1ccc(C(=O)Nc2nnc(S(=O)(=O)N(CC(C)C)c3ccccc3)s2)cc1,23%
CCc1ccc(NC(=O)c2cnn(-c3c(C)cccc3C)c2C2CCN(C(=O)OC(C)(C)C)CC2)cc1,-10%
O=C(NC1CC1)C1CC(=O)N(c2n[nH]c3cccc(F)c23)C1 (stereo not given),-4%
COC[C@@H]1CN(Cc2ccc(OC)c(OC)c2)C[C@H]1c1ccncc1,-25%
COc1cc(CN(C(=O)COc2ccc(Cl)c(C)c2)c2ccccn2)cc(OC)c1OC,14%
CC(=O)c1ccc(NC(=O)O[C@@H]2CO[C@H]3[C@@H]2OC[C@@H]3n2nnnc2SCc2ccco2)cc1,6.3µM*
COc1ccc(OCC(=O)NCC(c2ccc(Cl)cc2)N2CCCCC2)cc1 (stereo not given),7.9µM*
CCN(CC)CCNC(=O)c1ccc2c(c1)sc1nc(-c3ccc(F)cc3)cn12,3.2µM*
O=C1NCc2ccccc2CC12CCCN(Cc1ccnc3ccccc13)C2 (stereo not given),-22%
O=C(COc1ccccc1[N+](=O)[O-])Nc1ccc(-c2nc3ccccc3s2)cc1,i
COc1ccc(OC)c(S(=O)(=O)N2CCCC(Cn3c(C)nc4cccnc43)C2)c1 (stereo not given),i
COc1cc(C2c3c(-c4c(C)cc(C)cc4O)n[nH]c3C(=O)N2CCO)cc(OC)c1OC (stereo not given),i
COc1cc(C2CC(=O)c3c([nH]c(C(=O)OC4CCCC4)c3C)C2)cc(OC)c1OC (stereo not given),5.6µM*
CCc1nc2c(c(-c3ccc(OC)cc3)n1)CCN(C(=O)c1ccc(OC)cc1)CC2,28%
O=c1c2c(n(CCOc3ccccc3)n1-c1ccccc1)CN(Cc1ccc(F)cc1)CC2,i
Cc1nc2c(c(-c3ccc(O)cc3)n1)CN(Cc1ccsc1)CC2,i
COc1ccc(CN[C@@H]2C=C[C@@H](c3c(C)nn(-c4ccccc4)c3C)C2)cc1,6.3µM*
NCC(=O)N1Cc2ccccc2CC2(CCN(CC3CCOCC3)C2)C1 (stereo not given),8.9µM*
O=C(CN1CCN(Cc2ccccc2Cl)C1=O)NCCc1ccc(Cl)cc1,-14%
COc1ccc(OC)c(CNC(=O)C(C)(C)C2CCOCC2)c1,-4%
COc1ccc(CNC(=O)CCc2c(C)nc3cc(-c4ccc(OC)cc4OC)nn3c2C)cc1,11µM*
CCOC(=O)c1cnc2c(ccc3ccccc32)c1Nc1ccc(OC)cc1OC,0%
COCC(=O)N[C@H]1CO[C@H]2[C@@H]1OC[C@@H]2Nc1nccc(-c2cccc(C#N)c2)n1,11µM*
SMILES,Pf Dd2 inh
O=C(CSc1nc2ccccc2nc1Cc1ccccc1)N1CCN(c2ccccc2)CC1,44%
O=C(CN1C(=O)COc2ccc(S(=O)(=O)N3CCCCCC3)cc21)NCc1ccc(Cl)cc1,52%
Cc1cccc(-c2nc3c4ccccc4nc(NCCc4ccccc4)n3n2)c1,-1%
Cc1cccc(OC[C@H]2C[C@@H](NC(=O)c3ccno3)[C@H](O)[C@@H]2O)n1,22%[44.1 µM]
Cc1ccc(CCNC(=O)CN(c2ccc(C)cc2)S(=O)(=O)c2c(C)noc2C)cc1,11%
N#Cc1cccc(CN2CCC(c3nc4ccc(F)cc4c(=O)[nH]3)CC2)c1,2%
CC1CCN(C(=O)Cn2cc(SCC(=O)NCc3ccccc3)c3ccccc32)CC1,-12%
O=C(Nc1cc2c(cc1C(=O)c1ccccc1)OCCO2)c1ccc(Br)cc1,-11%
Cc1cccc(OCCc2noc(C3CCCNC3)n2)c1 (stereo not given),5µM*
O=C(c1ccco1)N1CC(F)(F)C[C@H]1c1nc(-c2ncccn2)no1,4%
O=C(CSc1nccn1Cc1ccccc1)Nc1nc2ccccc2s1,-4%
COCCNC(=O)C1CN(c2ccc(OC)cc2)C(=O)N1 (stereo not given),-21%[44.1 µM]
O=C(CCC1CCCN(Cc2cnc(-c3ccccc3)s2)C1)Nc1ccccc1F (stereo not given),14µM*
COc1ccc(S(=O)(=O)c2c(SC)nn(Cc3ccccc3C)c2NC(C)=O)cc1,22%
CCOCCc1nnc(NC(=O)C(=O)c2cc(C)n(-c3ccc(C)cc3C)c2C)s1,84%

# Screens (PubChem BioAssay)
